An excerpt weighted towards active compounds, which were near 22% of everything screened.
Pf growth 96h = inhibits malaria parasite growth, 96 h | P. falciparum luciferase reporter growth, 96 h | Potency, µM (series often up to 28.7 µM), actives largely listed as inhibitors | actives 6.9% (n = 320,000) | AID 504834
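Two parasite generations (96 h, 37 C, 5% CO2) of compound exposure in infected erythrocytes (0.05% parasitemia, 2% hematocrit). Luciferase-reporter P. falciparum; decreased luminescence indicates inhibited growth, aimed at apicoplast-acting delayed death.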
LmPK inhibitor = inhibitors of Leishmania mexicana pyruvate kinase | Q27686 | AID 1721 | actives 0.37% (n = 290,000) | purified LmPK, Kinase-Glo ATP luminescence, 1 h | Potency, µM (titrated, usually from 57.5 µM), usual class: inhibitors
Target sequence (Q27686 whole entry, looked up): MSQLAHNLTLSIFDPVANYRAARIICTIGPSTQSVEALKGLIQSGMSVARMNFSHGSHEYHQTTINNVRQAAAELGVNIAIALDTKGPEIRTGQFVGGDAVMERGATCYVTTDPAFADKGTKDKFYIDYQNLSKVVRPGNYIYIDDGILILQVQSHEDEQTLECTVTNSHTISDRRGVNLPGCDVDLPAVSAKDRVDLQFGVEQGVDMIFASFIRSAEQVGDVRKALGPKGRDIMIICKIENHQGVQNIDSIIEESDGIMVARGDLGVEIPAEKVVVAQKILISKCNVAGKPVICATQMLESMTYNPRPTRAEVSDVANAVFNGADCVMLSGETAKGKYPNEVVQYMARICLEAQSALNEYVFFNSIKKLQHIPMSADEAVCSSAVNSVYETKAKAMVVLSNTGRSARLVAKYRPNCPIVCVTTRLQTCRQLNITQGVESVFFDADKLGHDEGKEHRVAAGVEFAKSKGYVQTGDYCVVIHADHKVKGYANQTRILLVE
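Screened at intermediate enzyme activity to detect both inhibitors and activators: LmPK at 0.1 nM, with a 0.5 nM enzyme column as activation reference. PEP 0.5 mM, ADP 0.1 mM; ATP detected by luminescence after 1 h.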
CHX counter = counter-screen hit for Shiga toxin inhibitors, cycloheximide; cell reporter, cycloheximide protein synthesis inhibition counterscreen; max response, %; actives 12% (n = 300,000); AID 2314; in the data active = max response mostly above about 13%, no sharp cut-off; inactive = mostly below about 14%; note: read at 38.3 µM for the half of the compounds with a filed dose
Shiga toxin inh = Shiga toxin inhibition; inhibition, % at 38.7 µM; actives 9.2% (n = 290,000); AID 2315; Vero cells, Shiga toxin protein synthesis inhibition reporter; in the data active = inhibition mostly above about 28%, no sharp cut-off; inactive = mostly below about 43%
Pf growth 48h = P. falciparum growth inhibition at 48 hours (one generation); P. falciparum luciferase growth in erythrocytes, 48 h; Potency, µM (highest dose often 28.7 µM), usual class: inhibitors; actives 5.9% (n = 310,000); AID 504832
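Erythrocytes infected with P. falciparum carrying an integrated firefly luciferase reporter (2% hematocrit, 0.1% parasitemia final) were exposed to compounds in RPMI 1640 with 0.5% Albumax at 37 C, 5% CO2. Growth inhibition was scored as reduced luminescence.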
A number is an active result; i = inactive; ? = inconclusive; nt = no result shown; + = active, no number; [ ] = another dose, or the depositor's remark. Unless noted, calls come from the whole dose curve; as a rule, active = well fitted inhibition curve with a large enough effect; inconclusive = small, poorly fitted or top-dose-only effect, or another doubt; inactive = no such curve, though single readings can be large or run the other way.

SMILES	Pf growth 96h	LmPK inhibitor	CHX counter	Shiga toxin inh	Pf growth 48h
Cc1ccc2cc(C3CC(c4ccco4)=NN3S(=O)(=O)c3ccccc3)c(Cl)nc2c1 (stereo not given)	i	i	i	i	i
O=C(CSc1nnc(Nc2ccccc2)s1)NC1CC1	?	nt	nt	nt	i
O=C(Nc1ccccc1)Nc1ccc(C(=O)N2CCCC2)cc1	i	16µM	19	45	i
CC(=O)c1cccc(NC(=S)NC2CCCCCCC2)c1	i	i	i	i	i
COc1ccc(-c2cc(C(=O)N3CCN(S(=O)(=O)c4ccc(C)cc4)CC3)[nH]n2)cc1	i	i	i	i	?
CCN(CC)S(=O)(=O)c1csc(C(=O)Nc2ccccn2)c1	i	i	22	+	i
COc1ccc(NC(=O)C2CCCN2C(=O)OC(C)(C)C)cc1 (stereo not given)	i	i	i	i	i
Cc1ccc(CSc2nc(N)cc(N)n2)cc1	i	i	25.0	nt	i
Cc1oc(-c2cccc(Cl)c2)nc1CN1CCC(C(=O)NCCCN2CC(C)CC(C)C2)CC1 (stereo not given)	i	i	i	i	7.38µM
N#Cc1c(-c2ccccc2)nc(SCC(=O)Nc2ccc(OC(F)(F)Cl)cc2)[nH]c1=O	3.7µM	i	i	i	i
CC12CCC(=O)N1C(C(=O)Nc1cc(Cl)ccc1N1CCOCC1)CS2 (stereo not given)	?	i	i	i	?
CCCCC(=O)Nc1sc2c(c1C(N)=O)CCC2	nt	i	32	45	i
Cc1cc(C)n2cc(COc3ccc4ccccc4c3)nc2n1	i	i	52.7	66.4	i
CN(C)S(=O)(=O)Nc1ccccc1F	?	i	i	i	i
OC(CNC1CCCC1)COc1ccc(-c2ccccc2)cc1 (stereo not given)	i	i	i	i	?
Cc1ccc(OCCCOc2cccc3cccnc23)cc1C	i	i	17	i	?
CCCC(=O)NC(c1ccco1)c1cc(Cl)c2cccnc2c1O (stereo not given)	nt	i	i	i	12µM
CC1CCN(CC(=O)Nc2ccc(Br)cc2[N+](=O)[O-])CC1	i	i	i	i	i
Brc1ccc2c(c1)OCCOCCOCCOCCOCCO2	10µM	i	i	i	i
Cc1ccc(NCC(=O)c2ccc(C)cc2)cc1	i	i	39	48	i
O=C(NCc1ccccc1Cl)c1ccc2c(c1)OCO2	i	i	18	32	i
CCC(C)(C)NC(=O)Cc1ccc(F)cc1	i	i	i	i	i
CCOc1ccc(Cc2noc3c2C(=O)CC(C)(C)C3)cc1OCC	i	i	i	i	i
CCC(C)[C@H]1CNC(=S)N1CCc1cccc2ccccc12 (stereo not given in full)	?	i	i	i	i
Cc1nc(NC(=O)CN2CCCCC2)sc1C(=O)N(C)C	i	i	i	i	i
SMILES	Pf growth 96h	LmPK inhibitor	CHX counter	Shiga toxin inh	Pf growth 48h
C=CCS(=O)(=O)c1nc2ccccc2s1	?	i	44.2	i	?
CCOC(=S)SCC(=O)N1CCc2cc(OC)ccc2C1C1C(=O)CCCC1=O (stereo not given)	?	i	i	i	i
CCOC(=O)C1=NNC(C(=O)c2ccc(Cl)cc2)C1c1ccc(OC)cc1 (stereo not given)	13µM	i	i	i	?
Cc1ccccc1-n1nnnc1SCc1ncc(-c2ccccc2)o1	i	i	i	i	i
CCCCNCCCOc1cc(Cl)ccc1Cl	6.6µM	i	i	i	nt
CC(=O)Nc1nc2cc3c(cc2s1)OCO3	i	i	31	96	nt
COc1ccc(S(=O)(=O)/N=C2/NC(=O)/C(=C/c3ccco3)S2)cc1	i	i	i	i	i
COC(=O)c1ccc(OCc2nn[nH]n2)cc1	i	i	i	i	i
Cc1cc(Cl)ccc1-n1c(-c2cccnc2)n[nH]c1=S	?	8.91µM	i	i	i
Cc1ccc2nc(-c3ccc(NC(=O)COCC(=O)O)cc3)sc2c1	i	i	56	50	i
COc1ccc(NC(=O)c2cc(-c3ccc(C)c(C)c3O)n[nH]2)cc1Cl	?	i	i	i	?
O=C(Nc1ccc(Nc2ccccc2)cc1)c1ccc(F)cc1	i	i	36.0	33.1	?
